From the supplement of paper PMC6555819 come the findings set out here.

Experiment in all cases: PBM binding z-score (relative to random genomic background probes); higher = stronger binding; sequences stand for … in GC…GCGATTGACAGCGTAGAATGAAGG
Test [1] concerns RARb homodimer (NR concentration 270 nM). Put shortly: (§1)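 Custom Agilent 4×180K protein-binding microarrays carried double-stranded probes, each with a 34-nt variable region. These regions held direct-repeat seeds, single-nucleotide variants, half-site ablations and random human genomic background sequences. Ligand-free nuclear receptor dimers were incubated on the arrays for 1 h, antibodies against each partner (one per run) detected binding, and scanned fluorescence was regression-normalized. Binding z-scores take the random background probes as reference.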

In test [2] the test system is RARg:RXRa (NR concentration 270 nM, RXRa partner concentration 90 nM). In outline: as §1
Test [3] relates to RARg homodimer (NR concentration 270 nM). In outline: as §1
The test system of test [4] is RXRa DBDmut IVT, anti-RXR (DBD mutation: RXRa K156A/R161A, NR concentration 90 nM). In outline: as §1
Test [5] has as its system RXRa homodimer (NR concentration 180 nM). In outline:
as §1

The subject of test [6] is THRa:RXRa (NR concentration 90 nM, RXRa partner concentration 90 nM). Put shortly: as §1
Test [7] has as its system THRa homodimer (NR concentration 90 nM). Put shortly:
as §1

For test [8], the system named is VDR homodimer (NR concentration 270 nM). In outline:
as §1

In the case of CTCGAACGGTCGTGCTCAGGTGAGTATACCAAAC, the PBM binding z-score in test [1] is 0.628; in test [2], 0.435; in test [3], 0.489; in test [4] it was 0.177; in test [5], -0.088; in test [6], 1.4. The figures for the PBM binding z-score in test [7] and in test [8] were 0.536 and -0.528, respectively.
On to TCGAGTAAGTTAGTCGGGGCATTCAGCCAACATA, for which the PBM binding z-score is -0.375 in test [1]; -0.647 in test [2]; -0.674 in test [3]; 0.38 in test [4]; -0.255 in test [5]; 0.0972 in test [6]. Besides, the PBM binding z-score in test [7] is -0.58; in test [8], -0.125.
In the case of CGTCCAAGGTCAACGTCAGTGAAAGAGACTCGAA, the PBM binding z-score was 3.98 in test [1]; 6.3 in test [2]; 7.13 in test [3]; 3.49 in test [4]; 6.13 in test [5]; 4.04 in test [6]. Further, the PBM binding z-score was 2.55 in test [7] and 1.8 in test [8].
With TCATATAGGTAAACAGGCGAAAGTCCGTAAGTTA, the PBM binding z-score in test [1] was 0.187; in test [2], 0.299; in test [3] it was -0.00353; in test [4], 1.36; in test [5] it was 0.859; in test [6], 0.323. In addition, the PBM binding z-score in test [7] was -0.0757; in test [8], 0.216.
Regarding AGAAGGAGGGCACGCTGAGTTGATAGCAGAGTAG, the PBM binding z-score turned out to be 1.4 in test [1]; 1.94 in test [2]; 2.17 in test [3]; 0.783 in test [4]; 1.2 in test [5]; 1.13 in test [6]. The PBM binding z-score is -0.112 in test [7] and 1.04 in test [8].
On to GCTGCTAGGTCGGGTTGGTCAGCTAACGGGTACG, for which the PBM binding z-score was 0.957 in test [1]; 0.215 in test [2]; 0.167 in test [3]; -0.0966 in test [4]; 0.0101 in test [5]; 0.409 in test [6]. For the same sequence, the PBM binding z-score in test [7] was determined as 0.283; in test [8] it was 0.431.
In the case of ACTAGCAGGCCAAGGTTCACTCAAGATTAGTCCG, the PBM binding z-score in test [1] is 1.66; in test [2], 1.53; in test [3], 1.15; in test [4] it was 1.75; in test [5], 1.58; in test [6], 1.31. Further, the PBM binding z-score in test [7] amounted to 0.0178; in test [8], 3.42.
